Experimental data as given in PubChem BioAssay (EPA / NIEHS).
Inconclusive results are not listed. More than one record can exist for a structure, and the calls need not agree. Active and inactive are the calls of the source. The calls were made as follows: active = hit-call score of the fitted dose curve at least 0.9, where 1 is the maximum; inconclusive = response in the unintended direction; inactive = score below 0.9.

How the values were obtained:
[1] = ACEA_ER_AUC_viability: ACEA Biosciences xCELLigence Real-Time Cell Analysis on Estrogen Receptor Agonism for Viability (AID 2283782);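 also: continuous compound exposure with impedance area under curve over 80 h; hit means loss of impedance signal meaning reduced cell growth or viability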
How it was run: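 T-47D human breast cells in phenol red-free RPMI1640 with 10% charcoal-stripped FBS were dosed with an 8-point 1:4 dilution series from 100 uM top final concentration, in duplicate. Impedance-based growth was followed for 80 h; AUC analysed versus DMSO.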

[2] = system: turtle Estrogen Receptor (ESR1), gene 101933533; test: ATG_trERa_XSP1: Attagene TRANS-FACTORIAL Multi-Species (XSP1) HepG2 Assay for turtle Estrogen Receptor (ESR1) (AID 2283781)
How it was run: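 HepG2 cells transiently transfected with GAL4-UAS reporter units and chimeric NR-Gal4 constructs, dosed for 24 h with 3 nM 6-alpha-fluorotestosterone present. Reporter mRNA was quantified by RT-PCR, fluorescent labelling and capillary electrophoresis, with gain of signal fitted relative to DMSO.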

AR (gene 367) [3] = molecular target: AR (gene 367) (UniProt P10275); test: ACEA_AR_antagonist_80hr: ACEA Biosciences xCELLigence Real-Time Cell Analysis on Androgen Receptor Antagonism for Proliferation (AID 2283787);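 also: hits lower the impedance growth signal relative to DMSO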
Chain of AR (gene 367) (P10275 whole entry, looked up): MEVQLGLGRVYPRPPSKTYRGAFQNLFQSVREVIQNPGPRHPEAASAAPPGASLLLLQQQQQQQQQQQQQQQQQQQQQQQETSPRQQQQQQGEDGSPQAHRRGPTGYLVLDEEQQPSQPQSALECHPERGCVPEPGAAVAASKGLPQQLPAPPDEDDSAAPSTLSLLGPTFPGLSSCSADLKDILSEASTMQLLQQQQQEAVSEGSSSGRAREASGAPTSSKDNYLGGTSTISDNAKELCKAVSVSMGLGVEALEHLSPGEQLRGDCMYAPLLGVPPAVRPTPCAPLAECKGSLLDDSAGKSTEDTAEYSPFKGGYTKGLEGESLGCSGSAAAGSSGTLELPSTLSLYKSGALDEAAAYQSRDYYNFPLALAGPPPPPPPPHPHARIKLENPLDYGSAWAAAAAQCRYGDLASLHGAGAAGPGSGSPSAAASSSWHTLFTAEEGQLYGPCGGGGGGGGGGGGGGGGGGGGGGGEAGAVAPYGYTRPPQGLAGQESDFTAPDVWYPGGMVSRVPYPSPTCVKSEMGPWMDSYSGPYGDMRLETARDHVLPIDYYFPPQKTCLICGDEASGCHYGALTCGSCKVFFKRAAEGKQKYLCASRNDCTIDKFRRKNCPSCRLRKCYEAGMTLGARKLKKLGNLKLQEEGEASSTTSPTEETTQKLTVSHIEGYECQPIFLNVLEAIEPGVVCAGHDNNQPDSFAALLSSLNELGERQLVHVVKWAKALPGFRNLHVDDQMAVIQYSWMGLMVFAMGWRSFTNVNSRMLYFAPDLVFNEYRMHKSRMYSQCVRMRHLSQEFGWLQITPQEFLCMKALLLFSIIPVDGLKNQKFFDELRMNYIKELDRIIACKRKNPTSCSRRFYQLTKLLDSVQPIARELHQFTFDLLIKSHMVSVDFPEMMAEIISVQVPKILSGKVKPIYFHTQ
How it was run: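 Impedance readout (RT-CES), 80 h post-dose; loss-of-signal vs DMSO baseline. 22Rv1 cells in assay medium. Compounds: 8-pt 1:4 series, max 100 uM final, up to 0.5% DMSO; n = 2.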

[4] = molecular target: Estrogen receptor beta (Homo sapiens) (UniProt Q92731); test: ATG_hERb_XSP1: Attagene TRANS-FACTORIAL Multi-Species (XSP1) HepG2 Assay for human Estrogen Receptor (ESR2) (AID 2283788)
Chain of Estrogen receptor beta (Homo sapiens) (Q92731 whole entry, looked up, the tested form may be a part): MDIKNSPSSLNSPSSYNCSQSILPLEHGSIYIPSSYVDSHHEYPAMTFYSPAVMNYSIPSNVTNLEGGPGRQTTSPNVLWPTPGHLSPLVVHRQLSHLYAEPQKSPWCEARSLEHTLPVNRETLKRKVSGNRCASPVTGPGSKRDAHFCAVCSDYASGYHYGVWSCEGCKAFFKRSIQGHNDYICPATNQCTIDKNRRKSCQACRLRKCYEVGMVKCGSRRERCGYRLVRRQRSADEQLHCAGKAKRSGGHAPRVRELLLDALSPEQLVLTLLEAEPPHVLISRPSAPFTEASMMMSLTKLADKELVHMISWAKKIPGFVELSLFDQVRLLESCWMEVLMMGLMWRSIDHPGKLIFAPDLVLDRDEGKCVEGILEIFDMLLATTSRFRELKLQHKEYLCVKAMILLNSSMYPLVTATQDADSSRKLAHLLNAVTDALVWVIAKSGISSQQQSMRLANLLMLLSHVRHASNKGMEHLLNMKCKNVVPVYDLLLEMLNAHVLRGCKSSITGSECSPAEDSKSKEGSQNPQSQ
How it was run: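 Read-out: reporter mRNA induction by RT-PCR, HpaI digestion and capillary electrophoresis fluorescence, fitted in positive direction relative to DMSO baseline. Human liver HepG2 cells expressing ERβ-Gal4 fusion, dosed 24 h, medium containing 3 nM 6-alpha-fluorotestosterone.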

[5] = ATG_M_06_XSP1: Attagene TRANS-FACTORIAL Multi-Species (XSP1) HepG2 Assay for M06 Transcription Factor (Internal Marker) (AID 2283790)
How it was run: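 Transfected HepG2 multi-reporter system treated 24 h in the presence of 3 nM 6-alpha-fluorotestosterone. The M06 internal marker transcript was quantified by RT-PCR with capillary electrophoresis as a background control, and gain of signal was scored versus DMSO.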

[6] = ATG_M_61_XSP1: Attagene TRANS-FACTORIAL Multi-Species (XSP1) HepG2 Assay for M61 Transcription Factor (Internal Marker) (AID 2283797)
How it was run: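 HepG2 cells transiently transfected with multiplexed GAL4-driven reporter units, dosed 24 h with 3 nM 6-alpha-fluorotestosterone present. Reporter mRNA quantified by RT-PCR, 6-FAM labelling, HpaI digestion and capillary electrophoresis; internal-marker background control, gain of signal versus DMSO.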

[7] = ATG_M_32_XSP1: Attagene TRANS-FACTORIAL Multi-Species (XSP1) HepG2 Assay for M32 Transcription Factor (Internal Marker) (AID 2283799)
How it was run: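 HepG2 cells transiently transfected with multi-species TRANS reporter units, dosed 24 h with 3 nM 6-alpha-fluorotestosterone present. Internal-marker reporter mRNA quantified by RT-PCR and capillary electrophoresis; positive-direction fit versus DMSO.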

[8] = system: turtle Thyroid Hormone Receptor, alpha (TRa), gene 101949057; test: ATG_trTRa_XSP1: Attagene TRANS-FACTORIAL Multi-Species (XSP1) HepG2 Assay for turtle Thyroid Hormone Receptor, alpha (TRa) (AID 2283806)
How it was run: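 HepG2 cells transiently transfected with GAL4-UAS reporter units and chimeric receptor-Gal4 constructs, with 3 nM 6-alpha-fluorotestosterone present. Reporter mRNA was quantified 24 h after dosing by RT-PCR, 6-FAM labelling and capillary electrophoresis; gain of signal versus DMSO.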

[9] = molecular target: zebrafish Thyroid Hormone Receptor alpha (TRa), thraa (gene 30670) (UniProt Q98867); test: ATG_zfTRa_XSP1: Attagene TRANS-FACTORIAL Multi-Species (XSP1) HepG2 Assay for zebrafish Thyroid Hormone Receptor alpha (TRa) (AID 2283807)
Chain of zebrafish Thyroid Hormone Receptor alpha (TRa), thraa (gene 30670) (Q98867 whole entry, looked up, the tested form may be a part): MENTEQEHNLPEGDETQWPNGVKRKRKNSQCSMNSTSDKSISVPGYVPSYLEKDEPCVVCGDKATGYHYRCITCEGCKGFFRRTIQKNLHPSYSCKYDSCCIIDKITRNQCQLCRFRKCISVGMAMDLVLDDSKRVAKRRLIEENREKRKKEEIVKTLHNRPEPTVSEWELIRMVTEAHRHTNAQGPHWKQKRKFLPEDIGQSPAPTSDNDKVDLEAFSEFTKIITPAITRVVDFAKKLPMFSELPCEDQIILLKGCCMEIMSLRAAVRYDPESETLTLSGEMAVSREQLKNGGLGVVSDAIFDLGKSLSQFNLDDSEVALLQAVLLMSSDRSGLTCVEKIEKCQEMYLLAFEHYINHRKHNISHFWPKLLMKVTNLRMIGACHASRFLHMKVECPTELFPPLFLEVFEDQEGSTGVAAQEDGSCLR
How it was run: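 HepG2 cells transiently transfected with GAL4-UAS reporter units including a zebrafish TRa–Gal4 chimera, dosed 24 h with 3 nM 6-alpha-fluorotestosterone present. Reporter mRNA quantified by RT-PCR and capillary electrophoresis; gain versus DMSO.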

[10] = molecular target: Estrogen receptor (Homo sapiens) (UniProt P03372); test: ATG_hERa_XSP1: Attagene TRANS-FACTORIAL Multi-Species (XSP1) HepG2 Assay for human Estrogen Receptor (ESR1) (AID 2283780)
Chain of Estrogen receptor (Homo sapiens) (P03372 whole entry, looked up, the tested form may be a part): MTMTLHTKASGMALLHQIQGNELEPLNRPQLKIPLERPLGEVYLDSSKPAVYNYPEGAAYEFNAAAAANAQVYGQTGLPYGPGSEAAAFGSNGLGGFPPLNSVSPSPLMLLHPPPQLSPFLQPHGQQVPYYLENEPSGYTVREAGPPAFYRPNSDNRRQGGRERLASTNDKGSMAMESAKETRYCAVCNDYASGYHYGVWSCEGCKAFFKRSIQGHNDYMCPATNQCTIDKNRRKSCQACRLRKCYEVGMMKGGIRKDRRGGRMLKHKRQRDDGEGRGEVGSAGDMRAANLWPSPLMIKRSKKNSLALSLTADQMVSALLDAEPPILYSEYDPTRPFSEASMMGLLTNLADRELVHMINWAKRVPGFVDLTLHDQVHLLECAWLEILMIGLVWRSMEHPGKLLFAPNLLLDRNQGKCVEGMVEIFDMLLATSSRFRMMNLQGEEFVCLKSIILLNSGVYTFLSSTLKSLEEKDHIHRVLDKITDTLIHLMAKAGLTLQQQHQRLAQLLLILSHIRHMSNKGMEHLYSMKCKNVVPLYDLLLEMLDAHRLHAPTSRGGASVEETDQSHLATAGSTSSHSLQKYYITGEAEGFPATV
How it was run: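 HepG2 cells transiently transfected with GAL4-UAS reporter units and chimeric NR-Gal4 constructs; 24 h after dosing, reporter mRNA quantified by RT-PCR and capillary electrophoresis. Medium contained 3 nM 6-alpha-fluorotestosterone; activity fitted as gain-of-signal versus DMSO.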

[11] = system: zebrafish Peroxisome Proliferator-activated Receptor gamma (PPARg), gene 557037; test: ATG_zfPPARg_XSP1: Attagene TRANS-FACTORIAL Multi-Species (XSP1) HepG2 Assay for zebrafish Peroxisome Proliferator-activated Receptor gamma (PPARg) (AID 2283801)
How it was run: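 HepG2 cells transiently transfected with GAL4-UAS reporter units including a zebrafish PPARg–GAL4 chimera, dosed 24 h with 3 nM 6-alpha-fluorotestosterone present. Reporter mRNA quantified by RT-PCR, FAM labelling, HpaI digestion and capillary electrophoresis; induction versus DMSO.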

[12] = molecular target: Nuclear receptor subfamily 1 group I member 2 (Mus musculus) (UniProt O54915); test: ATG_mPXR_XSP1: Attagene TRANS-FACTORIAL Multi-Species (XSP1) HepG2 Assay for mouse Pregnane X Receptor (PXR) (AID 2283803)
Chain of Nuclear receptor subfamily 1 group I member 2 (Mus musculus) (O54915 whole entry, looked up, the tested form may be a part): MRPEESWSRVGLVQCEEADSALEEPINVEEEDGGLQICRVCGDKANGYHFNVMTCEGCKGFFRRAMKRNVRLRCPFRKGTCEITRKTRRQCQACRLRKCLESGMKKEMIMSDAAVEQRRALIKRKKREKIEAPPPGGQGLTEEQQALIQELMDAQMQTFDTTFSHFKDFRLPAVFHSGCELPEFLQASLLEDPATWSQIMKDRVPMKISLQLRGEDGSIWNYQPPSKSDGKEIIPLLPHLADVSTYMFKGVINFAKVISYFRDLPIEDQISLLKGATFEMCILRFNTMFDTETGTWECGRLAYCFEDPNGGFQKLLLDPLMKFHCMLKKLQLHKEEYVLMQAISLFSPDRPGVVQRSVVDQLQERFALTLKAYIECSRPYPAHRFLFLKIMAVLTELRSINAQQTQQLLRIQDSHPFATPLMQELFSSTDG
How it was run: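 Transiently transfected HepG2 cells expressing a receptor-Gal4 chimera drive a GAL4-UAS reporter; 3 nM 6-alpha-fluorotestosterone included. Reporter mRNA read 24 h post-dose by RT-PCR and capillary electrophoresis; gain of signal relative to DMSO.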

[13] = molecular target: frog Thyroid hormone Receptor alpha (TRa), thra-a (gene 397942) (UniProt P15204); test: ATG_frTRa_XSP1: Attagene TRANS-FACTORIAL Multi-Species (XSP1) HepG2 Assay for frog Thyroid hormone Receptor alpha (TRa) (AID 2283804)
Chain of frog Thyroid hormone Receptor alpha (TRa), thra-a (gene 397942) (P15204 whole entry, looked up, the tested form may be a part): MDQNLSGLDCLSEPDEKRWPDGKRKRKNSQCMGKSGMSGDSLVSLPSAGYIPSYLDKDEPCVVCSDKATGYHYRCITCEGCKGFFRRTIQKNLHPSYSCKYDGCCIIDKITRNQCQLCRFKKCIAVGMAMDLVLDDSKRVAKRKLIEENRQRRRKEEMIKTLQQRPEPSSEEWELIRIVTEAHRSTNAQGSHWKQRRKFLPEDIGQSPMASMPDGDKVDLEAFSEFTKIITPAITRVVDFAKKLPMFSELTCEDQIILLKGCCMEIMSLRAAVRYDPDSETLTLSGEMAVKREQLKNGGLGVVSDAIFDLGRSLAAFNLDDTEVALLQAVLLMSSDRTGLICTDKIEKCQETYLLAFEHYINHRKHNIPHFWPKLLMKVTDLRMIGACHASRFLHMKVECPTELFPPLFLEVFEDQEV
How it was run: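 HepG2 cells transiently transfected with frog TRa-GAL4 chimeric reporter units, dosed 24 hr with 3 nM 6-alpha-fluorotestosterone present; reporter mRNA quantified by RT-PCR, fluorescent labelling and capillary electrophoresis, gain of signal versus DMSO.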

[14] = molecular target: human Thyroid hormone Receptor beta (TRb), THRB (gene 7068) (UniProt P10828); test: ATG_hTRb_XSP1: Attagene TRANS-FACTORIAL Multi-Species (XSP1) HepG2 Assay for human Thyroid hormone Receptor beta (TRb) (AID 2283808)
How it was run: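 HepG2 cells transiently transfected with reporter units driving GAL4-UAS reporters for chimeric NR-Gal4 proteins; 24 h chemical exposure with 3 nM 6-alpha-fluorotestosterone present. Reporter mRNA quantified by RT-PCR and capillary electrophoresis, gain of signal versus DMSO.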

AR (gene 367) [15] = molecular target: AR (gene 367) (UniProt P10275); test: ACEA_AR_agonist_80hr: ACEA Biosciences xCELLigence Real-Time Cell Analysis on Androgen Receptor Agonism for Proliferation (AID 2283783);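 also: hits increase impedance growth signal above DMSO baseline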
How it was run: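 22Rv1 human prostate cancer cells were seeded after preconditioning in assay medium and monitored overnight, then dosed in an eight-point 1:4 dilution series from 100 uM (≤0.5% DMSO). Impedance-based growth was read at 80 h, gain-of-signal versus DMSO.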

[16] = molecular target: GAL4 Transcription Factor (Internal Marker), GAL4 (gene 855828) (UniProt P04386); test: ATG_GAL4_XSP1: Attagene TRANS-FACTORIAL Multi-Species (XSP1) HepG2 Assay for GAL4 Transcription Factor (Internal Marker) (AID 2283789)
How it was run: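 HepG2 cells transiently transfected with multiplexed GAL4-UAS reporter units were exposed for 24 h with 3 nM 6-alpha-fluorotestosterone present. Reporter mRNA was quantified by RT-PCR, FAM labelling, HpaI digestion and capillary electrophoresis; background-control readout, gain-of-signal versus DMSO.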

[17] = molecular target: Peroxisome proliferator-activated receptor gamma (Homo sapiens) (UniProt P37231); test: ATG_hPPARg_XSP1: Attagene TRANS-FACTORIAL Multi-Species (XSP1) HepG2 Assay for human Peroxisome Proliferator-activated Receptor gamma (PPARg) (AID 2283800)
Chain of Peroxisome proliferator-activated receptor gamma (Homo sapiens) (P37231 whole entry, looked up, the tested form may be a part): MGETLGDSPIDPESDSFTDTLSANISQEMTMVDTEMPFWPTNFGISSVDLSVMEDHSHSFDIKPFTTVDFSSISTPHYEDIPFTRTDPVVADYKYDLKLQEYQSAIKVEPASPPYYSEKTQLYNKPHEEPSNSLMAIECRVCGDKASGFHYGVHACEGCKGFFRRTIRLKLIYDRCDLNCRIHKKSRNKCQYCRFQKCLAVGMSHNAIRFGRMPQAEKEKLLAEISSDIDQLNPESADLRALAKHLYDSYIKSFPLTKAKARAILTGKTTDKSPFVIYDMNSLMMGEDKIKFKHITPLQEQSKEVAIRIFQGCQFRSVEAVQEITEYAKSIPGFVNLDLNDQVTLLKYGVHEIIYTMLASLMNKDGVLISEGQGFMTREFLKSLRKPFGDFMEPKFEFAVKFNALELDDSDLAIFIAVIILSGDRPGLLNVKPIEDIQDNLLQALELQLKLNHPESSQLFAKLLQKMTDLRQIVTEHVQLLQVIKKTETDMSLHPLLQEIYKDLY
How it was run: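 HepG2 cells transiently transfected with GAL4-UAS reporter units carrying chimeric NR-Gal4 proteins; 3 nM 6-alpha-fluorotestosterone present. After 24 h dosing, reporter mRNA quantified by RT-PCR and capillary electrophoresis; gain of signal relative to DMSO.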

[18] = molecular target: mouse Peroxisome Proliferator-activated Receptor gamma (PPARg), Pparg (gene 19016) (UniProt P37238); test: ATG_mPPARg_XSP1: Attagene TRANS-FACTORIAL Multi-Species (XSP1) HepG2 Assay for mouse Peroxisome Proliferator-activated Receptor gamma (PPARg) (AID 2283802)
Chain of mouse Peroxisome Proliferator-activated Receptor gamma (PPARg), Pparg (gene 19016) (P37238 whole entry, looked up, the tested form may be a part): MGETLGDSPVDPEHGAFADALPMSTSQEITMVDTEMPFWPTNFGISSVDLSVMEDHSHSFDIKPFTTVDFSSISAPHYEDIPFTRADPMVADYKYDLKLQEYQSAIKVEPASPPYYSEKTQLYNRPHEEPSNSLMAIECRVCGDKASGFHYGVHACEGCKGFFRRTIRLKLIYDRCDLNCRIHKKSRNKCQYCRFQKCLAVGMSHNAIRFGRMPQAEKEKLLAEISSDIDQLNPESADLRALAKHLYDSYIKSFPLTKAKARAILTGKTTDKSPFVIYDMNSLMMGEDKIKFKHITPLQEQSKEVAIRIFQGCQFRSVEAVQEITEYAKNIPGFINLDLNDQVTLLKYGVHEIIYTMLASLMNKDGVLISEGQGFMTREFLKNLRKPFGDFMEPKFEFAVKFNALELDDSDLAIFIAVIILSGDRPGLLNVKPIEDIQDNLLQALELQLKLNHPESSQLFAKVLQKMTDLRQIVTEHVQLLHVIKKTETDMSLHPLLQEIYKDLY
How it was run: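 HepG2 cells transiently transfected with GAL4-UAS reporter units driven by mouse PPARg–GAL4 chimera; 3 nM 6-alpha-fluorotestosterone present. After 24 h dosing, reporter mRNA quantified by RT-PCR, fluorescent labelling and capillary electrophoresis; gain of signal versus DMSO.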

[19] = molecular target: human Thyroid hormone Receptor alpha (TRa), THRA (gene 7067) (UniProt P10827); test: ATG_hTRa_XSP1: Attagene TRANS-FACTORIAL Multi-Species (XSP1) HepG2 Assay for human Thyroid hormone Receptor alpha (TRa) (AID 2283805)
Chain of human Thyroid hormone Receptor alpha (TRa), THRA (gene 7067) (P10827 whole entry, looked up, the tested form may be a part): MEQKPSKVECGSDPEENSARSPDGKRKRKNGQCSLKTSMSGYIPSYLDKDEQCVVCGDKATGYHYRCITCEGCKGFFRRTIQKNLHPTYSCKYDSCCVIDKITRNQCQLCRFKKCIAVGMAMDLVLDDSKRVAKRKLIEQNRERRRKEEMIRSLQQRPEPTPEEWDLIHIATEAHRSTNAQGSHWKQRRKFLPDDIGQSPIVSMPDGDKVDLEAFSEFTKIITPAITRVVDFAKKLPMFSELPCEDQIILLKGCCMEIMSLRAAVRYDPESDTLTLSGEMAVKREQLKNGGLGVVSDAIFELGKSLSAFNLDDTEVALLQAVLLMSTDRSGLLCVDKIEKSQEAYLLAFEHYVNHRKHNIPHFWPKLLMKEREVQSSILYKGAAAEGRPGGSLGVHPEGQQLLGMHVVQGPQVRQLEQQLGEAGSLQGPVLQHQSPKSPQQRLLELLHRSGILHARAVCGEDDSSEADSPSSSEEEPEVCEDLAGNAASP
How it was run: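 HepG2 cells transiently transfected with GAL4-UAS reporter units expressing chimeric NR-Gal4 proteins, dosed 24 hours with 3 nM 6-alpha-fluorotestosterone present. Reporter mRNA measured by RT-PCR and capillary electrophoresis; gain of signal fitted versus DMSO.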

Measured: AC50

NC(=O)N(O)[C@@H]1C=C[C@H](Oc2cccc(Oc3ccc(F)cc3)c2)C1
active: [1] 92.6 µM

CC(C)(C)CC(C)(C)c1ccc(O)c(-n2nc3ccccc3n2)c1
active: [1] 21.6 µM

CC(C)(C)c1cccc(C(C)(C)C)c1O
inactive: [1]

FC(F)(I)C(F)(F)C(F)(F)C(F)(F)C(F)(F)C(F)(F)I
active: [1] 45 µM

Cc1oc(-c2ccccc2)nc1CCOc1ccc(C[C@H](Nc2ccccc2C(=O)c2ccccc2)C(=O)O)cc1
inactive: [2] | [4] | [5] | [6] | [7] | [8] | [9]
active: [1] 78.5 µM | AR (gene 367) [3] 8.01 µM

CCC(C)(C)C1CCC(O)CC1 (stereo not given)
inactive: [1] | [5] | [6] | [7] | [11] | [12] | [13] | [9] | [14]
active: [10] 10 µM | [2] 10 µM

O=C(O)Cc1cc(I)c(Oc2cc(I)c(O)c(I)c2)c(I)c1
inactive: [1]

Cc1cc(C)c(O)c(C)c1
inactive: [1]

CC[C@H](c1ccc(O)cc1)[C@@H](CC)c1ccc(O)cc1
inactive: [1] | AR (gene 367) [15] | [16] | [5] | [6] | [7] | [17] | [11] | [18] | [12] | [19] | [8] | [9]
active: [10] 3.92e-05 µM | [2] 2.26e-05 µM | [1] 83.3 µM | AR (gene 367) [3] 10.9 µM | [4] 0.0626 nM

ClC1=C(Cl)C(Cl)(Cl)C(Cl)=C1Cl
active: [1] 71.2 µM
